Laboratory results as given in PubChem BioAssay (NCI).
The panel holds about 79,000 compounds, 15% with a hit somewhere; the sample as a whole holds those more often. Calls of active or inactive are those of the source. Cut-off read from the data, not from the text of the source: active = growth inhibition above about 70%; inactive = the rest.

Columns and labels:
[1] = NCI Yeast Anticancer Drug Screen. Data for the rad50 strain (AID 155);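 note: 0% = growth of vehicle-only cultures of the same strain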; settings: S. cerevisiae rad50 strain growth inhibition; at 50.0 µM; active compounds read high
Summary of the method: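 Relative growth inhibition (compound vs vehicle) was measured in yeast with a defined repair-gene alteration.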

[2] = NCI Yeast Anticancer Drug Screen. Data for the mec2-1 strain (AID 157); settings: S. cerevisiae mec2-1 strain, at 50.0 µM, active compounds read high
Summary of the method: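 Each compound was tested on mec2-1 yeast, a strain altered in DNA damage repair or cell cycle control. Growth inhibition is reported relative to vehicle.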

[3] = NCI Yeast Anticancer Drug Screen. Data for the sgs1 mgt1 strain (AID 161);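 note: 0% = growth of cultures given vehicle only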; settings: S. cerevisiae sgs1 mgt1 strain, at 50.0 µM, active compounds read high
Summary of the method: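 Genetically altered yeast, compound exposure, growth inhibition relative to vehicle.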

[4] = NCI Yeast Anticancer Drug Screen. Data for the cln2 rad14 strain (AID 165);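 note: 0% = growth equal to vehicle treated cultures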; settings: S. cerevisiae cln2 rad14 strain, at 50.0 µM, active compounds read high
Summary of the method: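 Test compounds were added to cln2 rad14 yeast cultures; inhibition of growth was then determined by comparison with vehicle treatment.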

[5] = NCI Yeast Anticancer Drug Screen. Data for the bub3 strain (AID 167); settings: S. cerevisiae bub3 mutant strain, at 50.0 µM, active compounds read high
Summary of the method: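 Screening used yeast with an engineered genetic alteration affecting cell cycle control. Compound-exposed cultures were compared with vehicle cultures, and reduced growth was taken as inhibition.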

[6] = NCI Yeast Anticancer Drug Screen. Data for the mlh1 rad18 strain (AID 175); settings: S. cerevisiae mlh1 rad18 strain growth inhibition; at 50.0 µM; active compounds read high
Summary of the method: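 Inhibition values reflect reduced growth of mutant yeast versus vehicle-treated controls following compound exposure; the mutations affect DNA damage repair.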

Measured: growth inhibition

NS(=O)(=O)c1cccc([N+](=O)[O-])c1
inactive: [1] 21.1% | [2] 5% | [3] 6.7% | [4] 5.95% | [5] -2.5% | [6] -13.1%

Cc1cc(C)c(C2=[N+]([O-])ON3CCc4ccccc4C23)c(C)c1 (stereo not given)
inactive: [1] 1.5% | [2] -7.7% | [3] -3.05% | [4] 4.5% | [5] -5.3% | [6] -3.2%

COC(=O)C1CCC(C(=O)OC)CC1 (stereo not given)
inactive: [1] -4.3% | [2] -22.6% | [3] -2.3% | [4] -1.15% | [5] -9% | [6] -11.1%

O=C(Nc1cccc(Cl)c1)OCc1ccccn1
inactive: [1] 37.6% | [2] 8.15% | [3] 6.9% | [4] -21.5% | [5] -0.95% | [6] 22.1%

CC[C@H]1CN(C)[C@H]2Cc3c([nH]c4ccccc34)C(=O)C[C@H]1C2C(=O)OC (stereo not given in full)
inactive: [1] -0.35% | [2] -0.95% | [3] 6.95% | [4] 12.6% | [5] -1.65% | [6] -35.9%

Cc1ccc(S(=O)(=O)NC(Cc2ccccc2)C(=O)NCc2cccnc2)cc1 (stereo not given)
inactive: [1] 23.6% | [2] -8.4% | [3] 5.2% | [4] 4.45% | [5] -4.1% | [6] 4.65%

CCO[C@H]1OC(=O)[C@@H]2C(c3ccc(F)cc3)=NO[C@H]12
inactive: [1] -27.1% | [2] -44.4% | [3] 0.35% | [4] 2.7% | [5] 8.95% | [6] -9.3%

CC(=O)NC1C(OC(C)C(=O)NC(C(=O)NC(CCC(=O)NCCCNC2c3ccccc3Nc3cccc([N+](=O)[O-])c32)C(N)=O)C(C)C)C(O)C(CO)OC1(C)OCc1ccccc1 (stereo not given)
inactive: [1] -29.1% | [2] -20.4% | [3] 4.3% | [4] 13.4% | [5] -25.8% | [6] 3.25%

COc1cc(N)c2c(c1)SC(c1ccccc1)C(=O)N2 (stereo not given)
inactive: [1] -23.6% | [2] 4.25% | [3] 1% | [4] 14.1% | [5] 32.6% | [6] 15.7%

CC(C)CC1=C(N(C)C)C(=O)C=C(N(C)C)C1=O
inactive: [1] -0.35% | [2] -9.4% | [3] 10.2% | [4] -5.65% | [5] -9.85% | [6] -13.4%

CCOC(=O)C1CCCCC1C(=O)OCC (stereo not given)
inactive: [1] -1.7% | [2] -15.8% | [3] -7.3% | [4] -3.55% | [5] -28.1% | [6] -26.9%

COC(=O)c1cc(C)ccc1/C=C1\Cc2c(C)cc(C)cc2C1=O
inactive: [1] -12.2% | [2] -25.8% | [3] -6.85% | [4] -30.6% | [5] -46.1% | [6] -39.6%

CCNc1ncnc2c1cnn2C
inactive: [1] 0.45% | [2] -1.45% | [3] 2.45% | [4] -36% | [5] -2.8% | [6] -8.4%

Fc1ccc(F)c(C(Nc2nncs2)Nc2nncs2)c1
inactive: [1] 7.3% | [2] -8.75% | [3] 7.75% | [4] 2.4% | [5] 8.45% | [6] 7.85%

C/C(=N/NC(N)=O)c1cn[nH]c1C
inactive: [1] -27.6% | [2] -14.8% | [3] 3.7% | [4] -66% | [5] 11.9% | [6] 11.8%

CN(C)CCOC(=O)COc1ccc(Cl)cc1
inactive: [1] -10.2% | [2] 26.6% | [3] 9.9% | [4] 38% | [5] 28.9% | [6] 21.4%

Cc1nc2c(o1)C(=Nc1ccccc1)c1ccccc1C2=Nc1ccccc1
inactive: [1] -7.45% | [2] -23.4% | [3] 1.45% | [4] -13.9% | [5] -20.1% | [6] -9.65%

COc1cccc(Nc2nc(NS(=O)(=O)c3cc(C)c(Cl)cc3S)n[nH]2)c1
inactive: [1] -7.6% | [2] -2.3% | [3] -6.25% | [4] 7.95% | [5] 16.1% | [6] 15.8%

COc1cccc(C[n+]2cc([O-])on2)c1
inactive: [1] -16.1% | [2] 26.1% | [3] -3.3% | [4] -27.5% | [5] 21.1% | [6] 18.4%

COC(=O)c1ccccc1-c1ccccc1C(=O)OC
inactive: [1] 7.75% | [2] 18.1% | [3] 10.8% | [4] 25.8% | [5] 15.4% | [6] 13.7%

Nc1ccc2c(c1)Cc1c-2cc(Br)c(N)c1Br
inactive: [1] 4.95% | [2] -6.85% | [3] 9.5% | [4] -39.2% | [5] 1.9% | [6] -6.75%

CCC(CC)CC1CCCCC1O (stereo not given)
inactive: [1] -30.7% | [2] -44% | [3] -46.9% | [4] -17.2% | [5] -48.7% | [6] -11.9%

O=C(O)/C=C/c1ccccc1Br
inactive: [1] 20.8% | [2] 3.5% | [3] 12.7% | [4] 8.3% | [5] -8.7% | [6] -17.4%

CCOC(=O)C1=CC(C)(C(=O)OCC)Nc2c(nc(SC)[nH]c2=O)N1 (stereo not given)
inactive: [1] -30.9% | [2] -24.7% | [3] -14.7% | [4] 9.05% | [5] -11.8% | [6] 2.5%

CC1(C)CC[C@]2(C(=O)O)[C@H](O)C[C@]3(C)C(=CC[C@@H]4[C@@]5(C)CC[C@H](OC6OC(C(=O)O)C(O)C(O)C6O)C(C)(C)[C@@H]5CC[C@]43C)[C@@H]2C1 (stereo not given in full)
active: [1] 93.8% | [2] 95% | [3] 94.3% | [4] 92.7% | [5] 93.9% | [6] 93.7%

NC(=O)c1ccccc1C(N)=O
inactive: [1] 13.4% | [2] -10.6% | [3] 8.95% | [4] 30.7% | [5] -11.8% | [6] -31.9%

COc1ccc(-c2nnc3cc(C)n4nnnc4n23)cc1OC
inactive: [1] 5.3% | [2] 5.55% | [3] 13.7% | [4] 9.1% | [5] 11.6% | [6] 16.2%

CC(=O)Nc1ccc([N+](=O)[O-])cc1[N+](=O)[O-]
inactive: [1] 3.35% | [2] -10.9% | [3] -4.05% | [4] -37.9% | [5] -15.6% | [6] 3.95%

O=C(O)CSC(CC(=O)O)C(=O)O (stereo not given)
inactive: [1] 10.3% | [2] -9.4% | [3] 17.7% | [4] 8.85% | [5] 21.6% | [6] 4.25%

CSc1nc(N)c(C(N)=O)cc1C#N
inactive: [1] 5.45% | [2] 2.6% | [3] -5.4% | [4] -32.8% | [5] -16.6% | [6] 8.55%

COc1ncnc2ncn(C)c12
inactive: [1] 4.9% | [2] 18% | [3] -1.25% | [4] -12.9% | [5] 6.95% | [6] 0.2%

CNC(=O)N(C)COC
inactive: [1] -2.65% | [2] -10.9% | [3] 2.55% | [4] -0.7% | [5] -40.8% | [6] -5.1%

CC(C)C(NC(=O)C(=O)c1c[nH]c2ccc(Cl)cc12)C(=O)O (stereo not given)
inactive: [1] -28.9% | [2] -9.55% | [3] -5.7% | [4] -10% | [5] -10.2% | [6] -1.95%

Brc1ccccc2cc(-c3ccccc3)nc1-2
inactive: [1] 54.9% | [2] 30.5% | [3] 34.5% | [4] 19.9% | [5] 37.2% | [6] -7%

O=C(NN1C(=O)c2cccc3cccc(c23)C1=O)NN1C(=O)c2cccc3cccc(c23)C1=O
active: [1] 98.2% | [2] 99.4% | [3] 98.2% | [4] 99.5% | [5] 99.2% | [6] 99%

CCOC(=O)C1=C(C)N[C@H](c2ccccc2[N+](=O)[O-])N[C@H]1c1ccccc1[N+](=O)[O-]
inactive: [1] 22.2% | [2] 19.7% | [3] 19.9% | [4] 7% | [5] 1.45% | [6] 9.25%

CC1(C)C2CCC(I)(C2)C1I (stereo not given)
inactive: [1] 10.9% | [2] 0.45% | [3] -17.3% | [4] -15.8% | [5] 1.55% | [6] 10.3%

CC/C=C(C)/C=N\NC(=O)c1ccc[n+](C)c1
inactive: [1] 21.8% | [2] 12.6% | [3] 17.6% | [4] 23.6% | [5] -3.9% | [6] 2.55%

CC1Oc2c(c(=O)oc3ccccc23)[C@@]1(C)CC1C[C@H](C)C(=O)O1 (stereo not given in full)
inactive: [1] 31.6% | [2] 25.9% | [3] 35.2% | [4] 11.5% | [5] 11.4% | [6] 39.1%

Cc1cc(SCC(=O)c2ccccc2)nc2ccccc12
inactive: [1] -6.75% | [2] -24.1% | [3] -8.85% | [4] -2.25% | [5] -53.1% | [6] -2.7%
